VACV mCherry inh – inhibitors of vaccinia virus infection (mCherry reporter signal); Potency, µM (doses to about 36.5 µM), for the others: at the highest dose activity change, negative = inhibition, most hits filed as inhibitors; 310,000 tested, 0.63% active; Vaccinia virus mCherry reporter infection, fluorescence; calls by dose curve; tested in A549 cells; also: potency is read from the fitted curve at half-maximal effect; nearly all actives have a fitted effect of over 35% in size
HCMV antiviral – human cytomegalovirus inhibition. activity change, negative = inhibition, % at 57.5 µM. HFF cells, HCMV-luciferase reporter, 72 h; stronger effect = lower value. 410,000 tested, 4.5% active; in the data active = activity change below about -60%; inconclusive = no clear call, values can overlap the other calls; inactive = above about -39%
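Cell-based, HFFs, 1000 cells/well, 16 h 37C; cpds in DMSO + HCMV-luc, MOI 1 PFU/cell; 72 h 37C; OneGlo luminescence after 5 min RT; norm. to buffer vs Salinomycin 10uM.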
VACV Venus inh – inhibitors of vaccinia virus (Venus reporter). Potency, µM (titrated, usually from 36.5 µM), without a hit: at the highest dose activity change, negative = inhibition, hits mostly inhibitors. 330,000 tested, 0.46% active. Vaccinia virus Venus reporter expression, fluorescence; calls by dose curve; tested in A549 cells; also: potency is read from the fitted curve at half-maximal effect; nearly all actives have a fitted effect of over 30% in size
Marburg entry inh – inhibitors of Marburg virus binding or cell entry. Marburg virus pseudotyped entry inhibition, cell reporter. Potency, µM (doses to about 37.8 µM), for the others: at the highest dose activity change, negative = inhibition, actives largely listed as inhibitors. 300,000 tested, 1.8% active. AID 540276; calls by dose curve; tested in HEK293 cells; also: potency is read from the fitted curve at half-maximal effect
Lassa entry inh – Lassa virus entry inhibition; AID 540256; 300,000 tested, 1.2% active; Potency, µM (titrated, usually from 37.9 µM), inactives show at the top dose activity change, negative = inhibition, most hits filed as inhibitors; Lassa virus pseudotype entry inhibition, cell reporter; calls by dose curve; tested in HEK293 cells; also: potency is read from the fitted curve at half-maximal effect; nearly all actives have a fitted effect of over 50% in size
FMDV inh – antivirals against foot and mouth disease virus; AID 1159524; 410,000 tested, 1.2% active; FMDV antiviral cell-based qHTS; Potency, µM (series often up to 57.9 µM), for inactives: at the highest dose activity change, negative = inhibition, actives largely listed as inhibitors; calls by dose curve; tested in HEK293T cells; also: read-out not given here; potency is read from the fitted curve at half-maximal effect; nearly all actives have a fitted effect of over 45% in size
The depositor's hits bear a star; i = inactive; ? = inconclusive; . = not tested or not shown; + = active, no number; [ ] = dose if it differs, or a comment. The list is not random: actives were taken first. Their share in the collection is about 6.5%. % is scaled to controls: 0 for no effect and ±100 for the full control effect.

SMILES | VACV mCherry inh | HCMV antiviral | VACV Venus inh | Marburg entry inh | Lassa entry inh | FMDV inh
O=C1OC2(CCCCC2)CC2=C1[C@H]1O[C@](c3ccsc3)(Cc3c1ccc1ccccc31)O2 | . | . | . | 2.2%[14.2 µM] | ? | .
CCC1CN2CCc3cc(OC)c(OC)cc3C2CC1CC1NCCc2c1[nH]c1ccc(O)cc21 (stereo unspecified) | ? | -98.9* | 5.62µM* | 0.224µM* | 0.501µM* | ?
Cc1nn(-c2ccccc2)c(C)c1C(=O)OC(C)C(=O)NC1CCCCC1 (stereo unspecified) | i | -35.9 | -13.7% | ? | 5.01µM* | ?
CCC[C@H]1[C@@H](NC(=O)Nc2ccccc2)CC[C@@]23CCCN2C(=O)CCC[C@@H]13 | . | 7.1 | . | . | . | .
O=C(Cc1ccc([N+](=O)[O-])cc1)Nc1ccc(Br)cn1 | ? | -61.2* | -19.4% | ? | 5.3% | 13.2%
O=C(c1cscn1)N1CCOc2ccc(CN3CCC(Oc4cccnc4)CC3)cc2C1 | -7.4% | . | -4.6% | . | . | -14.9%
Cc1cc(O)cc2c1C1CCC3(C)C(O)CCC3C1C=C2 (stereo unspecified) | 4.47µM* | 54.6 | ? | -26.0%[46.1 µM] | -27.5%[46.1 µM] | -7.5%
CCOc1ccc(/C=C/c2nc(C#N)c(Nc3ccc(OC)cc3)o2)cc1 | -1.6% | ? | -5.5% | 4.2%[46.1 µM] | -22.0%[46.1 µM] | -10.0%
COc1c([N+](=O)[O-])ccc(N)c1N | -25.1% | . | -17.9% | . | . | .
CCOc1ccc(OCC(=O)N(CCC2=CCCCC2)c2c(N)n(Cc3ccccc3)c(=O)[nH]c2=O)cc1 | . | -84.2* | . | . | . | .
CC(=O)c1c(C)nc2nc(-c3ccccc3)nn2c1C | -0.9% | 108.8 | 1.0% | ? | 28.1%[46.1 µM] | 71.6%
Cc1cc2c(cc1S(=O)(=O)Nc1cccc(Cl)c1C)OCCN2C | -24.9% | ? | -18.1% | . | 0.9%[46.1 µM] | 35.5%
Cc1ccc(NC(=O)c2c(C)oc3ccc(O)c(CN4CCN(Cc5ccccc5)CC4)c23)cc1 | -17.7% | -21.1 | 0.3% | 10µM* | ? | -19.1%
O=C(CSc1n[nH]c(-c2ccccn2)n1)Nc1ccc(F)cc1 | 14.1µM* | ? | ? | ? | 10µM* | 11.8%
Cc1ccc(C(=O)O/N=C(\N)c2ccccn2)cc1 | -0.6% | -69.2* | 6.7% | ? | ? | 3.16µM*
CCOc1ccccc1C(=O)N1CCCCC1CCN1CCOCC1 (stereo unspecified) | -4.8% | -36.6 | -7.8% | 10.8%[46.1 µM] | 14.8%[46.1 µM] | -2.5%
Cc1cc(C)n(-c2nc3ccccc3c(=O)n2OCC#N)n1 | 2.51µM* | -88.9* | ? | 7.94µM* | ? | -15.5%
O=C(Cn1ncc2c(Cl)cccc21)NCc1cccc(Br)c1 | -17.8% | -2.8 | -18.3% | 1.7%[46.1 µM] | -23.8%[46.1 µM] | 11.3%
CCCCc1ccc(N/C(N)=N/c2nc(C)cc(C)n2)cc1 | ? | -97.1* | ? | ? | ? | 25.1µM*
O=C1c2ccccc2C(=O)N1CCCCSc1nc2ccccc2c(=O)n1CCCN1CCOCC1 | -2.9% | -103.7* | 11.6% | ? | ? | -19.0%
COc1cc(OC)c(OC)cc1CN1CCN(Cc2ccc(SC)cc2)CC1 | . | -36.1 | . | 7.3µM* | ? | -26.2%
CCN(CC)S(=O)(=O)c1ccc2[nH]cc(C(=O)NCCN3CCCCCC3)c(=O)c2c1 | 2.1% | -16.7 | 2.4% | -11.8% | ? | -3.2%
CC(C)c1ccc(OCc2cc(=O)n3c(-c4ccccc4)csc3n2)cc1 | -8.0% | -18.8 | -16.4% | 0.6%[46.1 µM] | 4.7%[46.1 µM] | -7.2%
CCCCOc1cccc(C(=O)Nc2cc(NC(=O)c3ccco3)ccc2OC)c1 | -2.8% | -104.1* | -6.4% | ? | -24.4%[46.1 µM] | 0.0%
COc1ccc(Nc2c3c(nc4ccc(NC(=O)/C=C/c5cccc(OC)c5OC)cc24)CCCC3)cc1OC | ? | -97.2* | ? | ? | ? | ?
SMILES | VACV mCherry inh | HCMV antiviral | VACV Venus inh | Marburg entry inh | Lassa entry inh | FMDV inh
CCOC(=O)c1cc(-c2ccc(C)cc2)n(CCCC(=O)Nc2cc(C)ccc2C)c1 | ? | + | -27.1% | . | 4.6%[46.1 µM] | -7.9%
CC(Nc1oc(-c2ccc(COc3ccccc3)o2)nc1C#N)c1ccccc1 (stereo unspecified) | ? | -79.0* | -28.8% | -0.7%[46.1 µM] | ? | -12.7%
C=CCN=C1N[C@@H](c2ccccc2)[C@H](C(=O)OC)[C@@H](C)N1CC | . | . | . | -24.9%[14.2 µM] | . | .
COc1ccccc1CNC(=O)CN(c1ccccc1OC)S(C)(=O)=O | -14.3% | -17.1 | -12.7% | . | -4.2%[46.1 µM] | -9.1%
CC(C)CN(CC(C)C)c1ccc(/C=C/c2nc3ccccc3s2)cc1 | -24.6% | . | 10.3% | . | . | .
CN1c2ccccc2C(C)(C)C12C=Nc1c(cc(N3CCOCC3)c3ccccc13)O2 (stereo unspecified) | -14.9% | -74.1* | -18.2% | ? | ? | ?
OC(c1ccc2c(c1)CN(Cc1cccc3nccnc13)CCO2)C1CCCCC1 (stereo unspecified) | -14.8% | . | -14.6% | . | . | -0.1%
COc1ccc(-c2nc(Cn3c(SCc4cccc(C(F)(F)F)c4)nc4cccnc43)c(C)o2)cc1OC | ? | -31.7 | -25.1% | . | -9.8%[46.1 µM] | ?
CCN(CC)S(=O)(=O)c1ccc2[nH]cc(C(=O)NCCC3=CCCCC3)c(=O)c2c1 | . | -83.1* | ? | 11.2µM* | 1.26µM* | 14.1µM*
CCn1c(CNC(=O)c2ccc(OC)cc2)nnc1SCC(=O)Nc1ccccc1 | -1.0% | 24.7 | -0.3% | 1.0%[46.1 µM] | ? | 1.2%
COc1ccc(-c2csc(C)n2)cc1 | i | 34.2 | -13.8% | 6.0% | 5.8% | 53.3%
O=C(C[C@H]1C[C@H](C(=O)N2CCCCC2)[C@@]2(CCc3ccccc3)c3[nH]c4cc(-c5ccco5)ccc4c3CCN2C1=O)NCCN1CCOCC1 | ? | -101.2* | 10µM* | . | . | 0.0%
Cc1cccc(-n2c(Cn3nc(C)c([N+](=O)[O-])c3C)n[nH]c2=S)c1 | . | -98.3* | -4.7% | -3.2% | 9.2% | -12.8%
O=S(Cc1ccc(Br)cc1)Cc1nnc(SCc2c(Cl)cccc2Cl)n1-c1ccccc1 (stereo unspecified) | ? | ? | ? | ? | ? | 28.2µM*
O=C(c1ccc2c(c1)OCO2)N(Cc1cc2cc3c(cc2nc1N1CCOCC1)CCC3)CC1CCCO1 (stereo unspecified) | -10.4% | . | -6.9% | . | . | 0.8%
COc1ccc(-c2cc3nc4n(c(=O)c3s2)CCC4)cc1 | . | -22.5 | . | 1.64µM* | ? | 0.0%
CC(C)CC(NC(=O)c1ccc(Cl)cc1)C(=O)OCC(=O)c1ccc2c(c1)NC(=O)CO2 (stereo unspecified) | ? | -103.4* | ? | ? | ? | ?
COC(=O)[C@@H]1CCCN1C(=O)c1c(OC)cc(=O)n2c1CCN(Cc1ccc3nsnc3c1)CC2 | -10.3% | . | -6.6% | . | . | -4.1%
CCOC(=O)c1c(C)[nH]c(C(=O)CSc2ccccc2)c1C | . | 35.4 | -29.0% | ? | 17.8µM* | 21.2%
O=c1[nH]c(C2CCN(S(=O)(=O)/C=C/c3ccccc3)CC2)nc2c1nnn2Cc1ccc(F)cc1 | ? | 39.6 | -23.3% | 7.94µM* | ? | 0.5%
